Consider 39 sequences from publication PMC5700166.

The target of the assay is T1, GST-Nv-NF-kB (Ser allele) (Nematostella vectensis, UniProt A7UNT2 2-411).
T1 sequence: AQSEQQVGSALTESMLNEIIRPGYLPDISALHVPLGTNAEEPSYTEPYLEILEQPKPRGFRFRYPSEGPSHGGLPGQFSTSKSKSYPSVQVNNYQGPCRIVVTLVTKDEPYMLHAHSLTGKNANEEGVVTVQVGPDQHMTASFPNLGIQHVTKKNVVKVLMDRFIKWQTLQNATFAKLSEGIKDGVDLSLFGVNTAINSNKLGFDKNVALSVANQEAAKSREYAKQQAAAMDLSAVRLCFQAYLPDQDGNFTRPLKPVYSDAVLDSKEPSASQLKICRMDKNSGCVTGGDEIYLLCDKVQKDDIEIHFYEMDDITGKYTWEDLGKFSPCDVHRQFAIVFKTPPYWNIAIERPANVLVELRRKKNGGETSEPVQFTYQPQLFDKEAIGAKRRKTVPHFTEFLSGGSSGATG
Briefly: protein-binding microarray (PBM); PBM: ~300 nM protein, 6 mM HEPES pH 7.8, 80 mM KCl, 0.5 mM EDTA, 0.5 mM EGTA, 6% glycerol, 35 ng/ul poly-dIdC, 1% milk, 1 h, room temperature; Ap Aiptasia and Nv Nematostella (sea anemones) / Co Capsaspora / Aq Amphimedon (sponge) / Dm Drosophila / Hu human; RHD is the Rel homology domain; high values mean tight binding. Conditions: dsDNA, one strand shown.
For the sequence “CCGATTAACATCAACTGGGAAAATGATGTTAATCGGGTCTTGATTCGCTTGACGCTGCTG”, the binding signal is 4.25 z-score.
Then “CCGATTAACATCAGGAGTTTACCTGATGTTAATCGGGTCTTGATTCGCTTGACGCTGCTG”, with 2.03 z-score; and “CCGATTAACATCAAATCTTTCCCTGATGTTAATCGGGTCTTGATTCGCTTGACGCTGCTG”, with 6.25 z-score.
Regarding “CCGATTAACATCAAATCGGGAAATGATGTTAATCGGGTCTTGATTCGCTTGACGCTGCTG”, the binding signal is 2.88 z-score.
Then “CCGATTAACATCAAATAGCCCCCTGATGTTAATCGGGTCTTGATTCGCTTGACGCTGCTG”, with 3.62 z-score; and “CCGATTAACATCAAATTCCCACTTGATGTTAATCGGGTCTTGATTCGCTTGACGCTGCTG”, with 3.95 z-score; and “CCGATTAACATCAGAATTCCCGCTGATGTTAATCGGGTCTTGATTCGCTTGACGCTGCTG”, with 3.89 z-score.
Sequence “CCGATTAACATCAAAAAATACCATGATGTTAATCGGGTCTTGATTCGCTTGACGCTGCTG” gave a binding signal of 2.92 z-score.
With “CCGATTAACATCAGGGGGTCTACTGATGTTAATCGGGTCTTGATTCGCTTGACGCTGCTG”, the binding signal was determined as 2.55 z-score.
The value for “CCGATTAACATCAGGGGGGACAATGATGTTAATCGGGTCTTGATTCGCTTGACGCTGCTG” was 4.45 z-score; that for “CCGATTAACATCAGGGGAGGAAATGATGTTAATCGGGTCTTGATTCGCTTGACGCTGCTG” was 4.9 z-score.
Then “CCGATTAACATCAAATTTCCCGCTGATGTTAATCGGGTCTTGATTCGCTTGACGCTGCTG”, with 4.85 z-score.
“CCGATTAACATCAGGACAGTCCCTGATGTTAATCGGGTCTTGATTCGCTTGACGCTGCTG”: the binding signal came to 2.87 z-score.
Then “CCGATTAACATCACCCCAGCCCCTGATGTTAATCGGGTCTTGATTCGCTTGACGCTGCTG”, with 1.91 z-score; and “CCGATTAACATCACGGAACTCCCTGATGTTAATCGGGTCTTGATTCGCTTGACGCTGCTG”, with 3.15 z-score.
Then “CCGATTAACATCAGGGAGCTACCTGATGTTAATCGGGTCTTGATTCGCTTGACGCTGCTG”, with 1.68 z-score.
In turn, “CCGATTAACATCAGGGAAAACCATGATGTTAATCGGGTCTTGATTCGCTTGACGCTGCTG” gave a binding signal of 6.37 z-score.
The value for “CCGATTAACATCAAATAGGGAATTGATGTTAATCGGGTCTTGATTCGCTTGACGCTGCTG” was 4.24 z-score; that for “CCGATTAACATCAGAATTCCCACTGATGTTAATCGGGTCTTGATTCGCTTGACGCTGCTG” was 3.68 z-score; that for “CCGATTAACATCACATATTTCCCTGATGTTAATCGGGTCTTGATTCGCTTGACGCTGCTG” was 5.42 z-score.
Take “CCGATTAACATCAGGGAATGCACTGATGTTAATCGGGTCTTGATTCGCTTGACGCTGCTG”: the binding signal came to 2.1 z-score.
In turn, “CCGATTAACATCACGAGATTCCCTGATGTTAATCGGGTCTTGATTCGCTTGACGCTGCTG” returned a binding signal of 3.97 z-score.
The value for “CCGATTAACATCACCCGTTTCCCTGATGTTAATCGGGTCTTGATTCGCTTGACGCTGCTG” was 4.29 z-score; that for “CCGATTAACATCAAGGGATCCCCTGATGTTAATCGGGTCTTGATTCGCTTGACGCTGCTG” was 6.37 z-score.
The value for “CCGATTAACATCACGCAACCCCCTGATGTTAATCGGGTCTTGATTCGCTTGACGCTGCTG” was 4.87 z-score.
Turning to “CCGATTAACATCATTTCCCAAAATGATGTTAATCGGGTCTTGATTCGCTTGACGCTGCTG”, the binding signal worked out at 2.41 z-score.
As to “CCGATTAACATCAGGGAACTACCTGATGTTAATCGGGTCTTGATTCGCTTGACGCTGCTG”, the binding signal is 4.46 z-score.
Sequence “CCGATTAACATCAGGAAAATACCTGATGTTAATCGGGTCTTGATTCGCTTGACGCTGCTG” registered a binding signal of 3.24 z-score.
The value for “CCGATTAACATCAGGAATCCCTATGATGTTAATCGGGTCTTGATTCGCTTGACGCTGCTG” was 1.72 z-score.
The sequence “CCGATTAACATCATAGTCCCATGTGATGTTAATCGGGTCTTGATTCGCTTGACGCTGCTG” gave a binding signal of 1.82 z-score.
For “CCGATTAACATCAACCCTCCCCCTGATGTTAATCGGGTCTTGATTCGCTTGACGCTGCTG”, the binding signal was determined as 3.85 z-score.
Then “CCGATTAACATCATCTGGGAAAATGATGTTAATCGGGTCTTGATTCGCTTGACGCTGCTG”, with 4.03 z-score; and “CCGATTAACATCAGGGAATGTACTGATGTTAATCGGGTCTTGATTCGCTTGACGCTGCTG”, with 3.55 z-score.
“CCGATTAACATCAGGTAATCCCATGATGTTAATCGGGTCTTGATTCGCTTGACGCTGCTG” showed a binding signal of 2.09 z-score.
The value for “CCGATTAACATCAGGCCACCCCCTGATGTTAATCGGGTCTTGATTCGCTTGACGCTGCTG” was 2.48 z-score.
For “CCGATTAACATCACTGTTTTCCCTGATGTTAATCGGGTCTTGATTCGCTTGACGCTGCTG”, the binding signal amounted to 6.12 z-score.
The value for “CCGATTAACATCAGGGGAAGGTATGATGTTAATCGGGTCTTGATTCGCTTGACGCTGCTG” was 5.76 z-score; that for “CCGATTAACATCACGTAAACCCCTGATGTTAATCGGGTCTTGATTCGCTTGACGCTGCTG” was 2.13 z-score; that for “CCGATTAACATCAAGGACTTCCCTGATGTTAATCGGGTCTTGATTCGCTTGACGCTGCTG” was 2.77 z-score.
